PubChem BioAssay AID1159580 (chemical genetic matrix, 2015)
“And” between values parts separate entries of the source, which are not always exact repeats. Equal values may be shown once. Out of some 5,500 compounds screened, about 2,000 (36%) were called active. About 18% were inconclusive and are not listed. Cut-off read from the data, not from the text of the source: active = normalized growth mostly below about 0.91 (no sharp cut-off); inconclusive = no clear call, values can overlap the other calls; inactive = mostly above about 0.92. Some of the results follow.

Test: chemical genetic growth profiling, strain panel (AID 1159580);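 note: tested at 20 µM; growth read once vehicle control cultures reached saturation at 30 °C; 1 = growth at the plate median or of vehicle wells; lower values mean less growth of the strain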
Details: S. cerevisiae deletion strains, growth OD

Measured: normalized growth

O=c1cc(-c2ccc(O)cc2)oc2cc(O[C@@H]3O[C@H](CO)[C@@H](O)[C@H](O)[C@H]3O)cc(O)c12
inactive: locus YAL021C, strain ccr4, active compounds read low 0.975 | locus YAL026C, strain drs2, active compounds read low 1.02 | locus YAL030W, strain snc1, active compounds read low 1.01 | locus YBL061C, strain skt5, active compounds read low 1.01 | locus YBR009C, strain hhf1, active compounds read low 0.995 | locus YBR021W, strain FUR4, active compounds read low 0.953 | locus YBR023C, strain chs3, active compounds read low 0.995 | locus YBR171W, strain sec66, active compounds read low 1.02 | locus YBR229C, strain ROT2, active compounds read low 0.983 | locus YBR231C, strain swc5, active compounds read low 1.04 | locus YBR279W, strain paf1, active compounds read low 1 | locus YCL011C, strain gbp2, active compounds read low 0.992 | locus YCL016C, strain dcc1, active compounds read low 0.983 | locus YCL029C, strain bik1, active compounds read low 0.973 | locus YCL069W, strain vba3, active compounds read low 1 | locus YCR088W, strain abp1, active compounds read low 1 | locus YDL005C, strain med2, active compounds read low 1.03 | locus YDL035C, strain GPR1, active compounds read low 0.999 | locus YDL040C, strain nat1, active compounds read low 0.998 | locus YDL074C, strain BRE1, active compounds read low 0.974 | locus YDL101C, strain DUN1, active compounds read low 0.986 | locus YDL185W, strain tfp1, active compounds read low 0.968 | locus YDL192W, strain arf1, active compounds read low 0.976 | locus YDR001C, strain nth1, active compounds read low 1.01 | locus YDR069C, strain doa4, active compounds read low 1.01 | locus YDR101C, strain arx1, active compounds read low 0.981 | locus YDR137W, strain rgp1, active compounds read low 1.01 | locus YDR150W, strain NUM1, active compounds read low 0.988 | locus YDR159W, strain sac3, active compounds read low 1.06 | locus YDR162C, strain NBP2, active compounds read low 1.02 | locus YDR195W, strain ref2 1.01 | locus YDR297W, strain sur2, active compounds read low 1.02 | locus YDR318W, strain mcm21, active compounds read low 0.986 | locus YDR334W, strain swr1, active compounds read low 1.01 | locus YDR335W, strain msn5, active compounds read low 1 | locus YDR388W, active compounds read low 0.973 | locus YDR392W, strain spt3, active compounds read low 0.935 | locus YDR502C, strain sam2, active compounds read low 0.982 | locus YEL003W, strain gim4, active compounds read low 1.02 | locus YEL037C, strain rad23, active compounds read low 1.01 | locus YEL061C, strain CIN8 (second series), active compounds read low 1 | locus YEL061C, strain CIN8, active compounds read low 0.99 | locus YER015W, strain faa2, active compounds read low 0.993 | locus YER016W, strain bim1, active compounds read low 1.01 | locus YER110C, active compounds read low 0.995 | locus YER111C, strain swi4, active compounds read low 1.01 | locus YER155C, strain BEM2 (second series), active compounds read low 1.05 | locus YER155C, strain BEM2, active compounds read low 0.98 | locus YER167W, strain BCK2, active compounds read low 0.967 | locus YFR010W, strain ubp6, active compounds read low 1.02 | locus YGL078C, strain dbp3, active compounds read low 0.984 | locus YGL086W, strain mad1, active compounds read low 0.978 | locus YGL167C, strain pmr1, active compounds read low 1 | locus YGL173C, strain kem1, active compounds read low 1.03 | locus YGL227W, strain vid30, active compounds read low 1.01 | locus YGL240W, strain doc1, active compounds read low 1.02 | locus YGL248W, strain PDE1, active compounds read low 1 | locus YGL253W, strain hxk2, active compounds read low 1.01 | locus YGR078C, strain PAC10, active compounds read low 0.999 | locus YGR135W, strain pre9, active compounds read low 0.973 | locus YGR252W, strain gcn5, active compounds read low 0.974 | locus YHR013C, strain ard1, active compounds read low 0.994 | locus YHR027C, strain rpn1, active compounds read low 1.01 | locus YHR030C, strain SLT2, active compounds read low 0.986 and 1.05 | locus YHR079C, strain IRE1 (second series), active compounds read low 0.971 | locus YHR079C, strain IRE1, active compounds read low 1.03 | locus YHR094C, strain hxt1, active compounds read low 0.972 | locus YHR129C, strain ARP1, active compounds read low 0.988 | locus YHR142W, strain chs7, active compounds read low 1 | locus YHR200W, strain rpn10, active compounds read low 0.957 | locus YIL066C, strain RNR3, active compounds read low 0.979 | locus YIL073C, strain SPO22, active compounds read low 0.969 | locus YIL125W, strain kgd1, active compounds read low 0.974 | locus YIR030C, strain dcg1, active compounds read low 0.987 | locus YJL092W, strain hpr5, active compounds read low 1 | locus YJL095W, strain BCK1 (second series), active compounds read low 1.02 | locus YJL095W, strain BCK1, active compounds read low 1.02 | locus YJL115W, strain asf1, active compounds read low 1.01 | locus YJL129C, strain trk1, active compounds read low 1 | locus YJL134W, strain LCB3, active compounds read low 0.983 | locus YJL154C, strain vps35, active compounds read low 1.01 | locus YJL164C, strain tpk1, active compounds read low 0.979 | locus YJL166W, strain qcr8, active compounds read low 1.01 | locus YJL168C, strain set2, active compounds read low 0.995 | locus YJL187C, strain SWE1 (second series), active compounds read low 0.998 | locus YJR043C, strain POL32, active compounds read low 0.995 | locus YJR066W, strain TOR1, active compounds read low 0.998
